# Only a selection was taken, and hits are over-represented in it overall.
# Tg IFNy HTS = T. gondii growth inhibition under IFN-gamma | Toxoplasma gondii growth in IFN-gamma-treated host cells; hits give low values | activity change, negative = inhibition, % (concentration not given with the values) | 69,000 tested, 3.8% active | AID 1259416; in the data active = activity change below about -70%, passing the limit was not always enough;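 note: host cells are HeLa cells infected with Toxoplasma gondii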
# Numbers without * were called inactive; ! = repeats disagree.
SMILES,Tg IFNy HTS
c1cnc(NC2CCN(c3ncnc4c3CCNC4)CC2)nc1,-35.0
NNC(=S)Nc1cc(C(F)(F)F)ccc1Cl,27.8
CC(=O)Nc1cc(=O)[nH]c(-c2ccccn2)n1,-0.4
c1ccc(OCC2CNCc3cncn3C2)nc1 (configuration not stated),71.8
O=C(C[C@@H]1CC[C@H]2[C@@H](COC[C@@H](O)CN2C(=O)c2ccccc2F)O1)NCc1ccc(Cl)c(Cl)c1,-47.7
Cc1nc(CC(NCc2c(C)nc3ccccn23)c2ccc(Cl)cc2)cc(=O)[nH]1 (configuration not stated),19.8
O=C(c1ccccc1F)N1CCN(S(=O)(=O)c2cc3c4c(c2)CCN4C(=O)CC3)CC1,11.6
O=C(NCc1ccccc1Cl)c1c(O)c2cccnc2n(-c2ccc(F)cc2)c1=O,115.3
Cc1oc(-c2ccccc2)nc1Cn1nnc(C(=O)Nc2ccccc2)c1C,-64.1
CCC[C@H](NC(=O)[C@@H]1[C@H]2CCC[C@H]2CN1C(=O)[C@@H](NC(=O)[C@@H](NC(=O)c1cnccn1)C1CCCCC1)C(C)(C)C)C(=O)C(=O)NC1CC1,-73.9*
CCOc1ccc(CNC(=O)c2nc(Nc3ccccc3)c3ccccc3n2)cc1,-51.6
O=C(N(c1ccccc1)c1ccc(F)cc1)C12CC3CC(CC(C3)C1)C2,-83.4*
O=C(Nc1ccc2c3c(cccc13)CC2)c1nc(-n2cnnc2)n[nH]1,-80.4*
O=C(c1cnccn1)N1CC(=O)N2[C@H](CO)[C@H](c3ccc(/C=C/c4ccccc4)cc3)[C@@H]2C1,-24.0
Cc1nccn1-c1ccccc1CNC(=O)c1cc(C(C)C)nn1C,-2.0
COc1cccc([C@@H]2CCCN(Cc3cc4n(n3)CCCNC4)C2)c1,-25.7
COc1ccc(-c2nnc(-c3nc(NCc4cccc(Cl)c4)c4ccccc4n3)o2)cc1,362.8
Cn1cc(-c2nc3c(c(NC4CC4)n2)CN(S(=O)(=O)c2cccc(F)c2)CC3)cn1,-73.9*
Cc1ccc(S(=O)(=O)N2CCC3(CCCN(Cc4c(C)noc4C)C3)C2)cc1 (configuration not stated),-14.8
Cc1nc(-c2ccccc2F)sc1C(=O)NCc1nc(Cc2ccccc2)no1,-6.2
CC(C)c1noc(-c2cc(=O)n(CC(=O)Nc3cc(F)ccc3F)c3ccccc23)n1,35.3
O=C(c1ccc2c(c1)OCO2)N1CCc2c([nH]c3ccccc23)C1c1ccccc1 (configuration not stated),-97.9*
S=c1[nH]cc(-c2ccc(Br)cc2)[nH]1,-97.0*
CC(C)(C)c1nnc(NC(=O)C2CC(=O)N(CCc3c[nH]c4ccc(Cl)cc34)C2)s1 (configuration not stated),-34.3
CCOc1ccccc1CNc1nc(-c2nnc(-c3ccc(OC)cc3)o2)nc2ccccc12,-13.1
SMILES,Tg IFNy HTS
O=C(C1CCOCC1)N1CC(=O)N2[C@H](CO)[C@H](c3ccc(/C=C/c4ccccc4)cc3)[C@@H]2C1,2.7
Cc1cccc(C(=O)N2CCc3c([nH]c4ccccc34)C2c2cccnc2)c1 (configuration not stated),-108.5*
O=S(=O)(c1ccc(Cl)c(Cl)c1)N1CCC2(CC1)Nc1cc(F)ccc1-n1cccc12,13.6
Cc1c(CN(C)C(=O)c2cccc(C#CC(C)(C)O)c2)cnn1C,-1.0
CCCNC(=O)N(C)C[C@H]1Oc2cc(C#C[C@H](C)O)ccc2S(=O)(=O)N([C@@H](C)CO)C[C@H]1C,102.4
COc1cc2c(c(OC)c1OC)-c1ccc(OC)c(=O)cc1C(NC(C)=O)CC2 (configuration not stated),-78.7*
O=C(CCCCCN1C(=O)c2cccc3cccc(c23)C1=O)NO,-84.0*
c1cn2c(n1)CN(CC1CCOC1)CC(CN1CCCC1)C2 (configuration not stated),424.8
CCOc1ccc(C(=O)Nc2ccc3c(c2)CCC(=O)N3CC(C)C)cc1,-82.1*
O=C1CN(/N=C/c2ccc(-c3ccc([N+](=O)[O-])cc3)o2)C(=O)N1,-75.8*
O=S(=O)(NCCc1csc(-c2cccc(F)c2)n1)c1ccc2c(c1)CCCC2,26.3
CN(C)Cc1noc2c1CN(Cc1nccn1C)CC2,-75.0*
CCC(=O)Nc1ccc2c(c1)OC[C@@H](C)N(Cc1ccccc1)C[C@H](C)[C@@H](OC)CN(C)C2=O,152.5
O=c1[nH]c2cc(Cl)ccc2cc1CN1CCN(Cc2cccnc2)CC1,8.8
COc1cc(C)sc1C(=O)N1CC(c2cccnc2)C1,-52.5
CCOC(=O)c1ccc(NC(=O)CSc2nnc(CNc3ccc(F)cc3)o2)cc1,-99.8*
COC(=O)CC1(C(=O)OC)Oc2ccc(Cl)cc2C(=O)N1c1ccc(F)cc1F (configuration not stated),-70.5*
Cc1oc(-c2ccccc2)nc1Cn1nnc(C(=O)Nc2cccc(Cl)c2)c1C,228.6
Cc1ccc(CN2CCC3(CC2)c2ncc(-c4ccccc4)n2CCN3C)o1,-49.9
COc1ccccc1NC(=O)C(=O)NCCc1csc(-c2ccc(Cl)cc2)n1,28.0
COC(=O)[C@@H]1C[C@H](NC(=O)CCNC(=O)c2ccc(F)cc2)CN1C,18.8
Cc1ccc(Nc2ncnc3c2cnn3-c2ccccc2)cc1,162.5
CN(C)CCN1CCO[C@H]2CN(C(=O)N(C)C)C[C@@H]21,-0.9
O=C(c1cccc(F)c1)N1CCCC(c2n[nH]c(=O)n2-c2ccccc2)C1 (configuration not stated),-2.6
O=C(Nc1sc(NC(=O)c2cccs2)nc1-c1cccs1)c1ccccc1,2.3
SMILES,Tg IFNy HTS
CC(=O)N1CC(=O)N(c2ccccc2)CC12CCN(C(=O)N1CCCC1)C2 (configuration not stated),1.3
CCN1CCCC1CNC(=O)Cn1c2ccccc2c2cnn(C)c(=O)c21 (configuration not stated),-30.0
COC(=O)c1cc(Cl)ccc1NC(=O)COc1nc(C)nc2ccccc12,-13.5
COC(=O)C1=C(C)NC(C)=C(C(=O)OC/C=C/c2ccccc2)C1c1cccc([N+](=O)[O-])c1 (configuration not stated),-2.3
Cc1c(F)cccc1NC(=O)c1cncc(NS(=O)(=O)c2ccc(Br)cc2)c1,-29.1
CCCCOc1ccc(S(=O)(=O)N(Cc2ccccc2)Cc2ccccc2)cc1,-27.5
CS(=O)(=O)N1CCN(C2CCOCC2)CC(C(=O)O)C1 (configuration not stated),-100.3*
COc1ccc(Cl)cc1C(=O)Nc1ccc2c(c1)CCC(=O)N2C,43.5
O=C(O)/C=C/c1ccc(O)c(O)c1,7.1
Cc1c2oc3c(C)ccc(C(=O)OC(C)C4NC(=O)C(C(C)C)N(C)C(=O)CN(C)C(=O)C5CCCN5C(=O)C(C(C)C)NC4=O)c3nc-2c(C(=O)OC(C)C2NC(=O)C(C(C)C)N(C)C(=O)CN(C)C(=O)C3CCCN3C(=O)C(C(C)C)NC2=O)c(N)c1=O (configuration not stated),-82.7*
O=C(Cn1cc(NC(=O)CC2(O)CCCCC2)cn1)Nc1cccc(C(F)(F)F)c1,1.6

# Screens from PubChem.
